From PubChem BioAssay (Tox21)
Values joined by “and” are separate entries in the source; they are usually repeats but may differ in a detail not shown here. Equal values may be shown once. Results filed as inconclusive are left out. Entries that show only a call come without a potency. Active and inactive are the calls of the source. The call rests on the fitted dose curve; in most records, active means well fitted cell-killing curve with a large enough effect in the repeat runs; inconclusive means weak or mixed curves; inactive means no such curve, though single readings can be large or run the other way. Positions of bridges follow the written chain, without caps; N, C: chain ends. Non-standard residues stand in square brackets, D forms with d. Residues, ends and D or L forms follow the SMILES beside them. *: point of attachment. X1 = CC[C@@H](C)[C@@H](N)C1=N[C@H](C(=O)*)CS1; d(aIle) = CC[C@H](C)[C@@H](N)C(=O)O; dOrn = NCCC[C@@H](N)C(=O)O

Experiment: qHTS assay to identify small molecule antagonists of the androgen receptor (AR) signaling pathway - cell viability counter screen (AID 743033; further: nearly all actives have a fitted effect of over 45% in size)
Conditions: AR-bla HEK293 viability, CellTiter-Glo luminescence, 16 h; series mostly up to 58.5 µM
Description: National Center for Advancing Translational Sciences [NCATS]
NIH Chemical Genomics Center [NCGC]
U.S. Environmental Protection Agency [EPA]
National Institutes of Environmental Health Sciences [NIEHS]
National Toxicology Program [NTP]
U.S. Food and Drug Administration [FDA]
Androgen receptor (AR), a nuclear hormone receptor, plays a critical role in AR-dependent prostate cancer and other androgen related diseases. Endocrine disrupting chemicals (EDCs) and their interactions with steroid hormone receptors like AR may cause disruption of normal endocrine function as well as interfere with metabolic homeostasis, reproduction, developmental and behavioral functions. To identify the compounds that inhibit AR signaling, GeneBLAzer AR-UAS-bla-GripTite cell line (Invitrogen, Carlsbad, CA, USA) containing a beta-lactamase reporter gene under control of an Upstream Activator Sequence (UAS) stably integrated into HEK293 cells was used to screen the Tox21 10K compound library. The cytotoxicity of the Tox21 compound library against the AR-bla cell line was tested in parallel by measuring the cell viability using CellTiter-Glo assay in the same wells.
Tox21 Assay Protocol Summary:
AR-bla cells were dispensed at 2,000 cells/5 uL of assay medium per well into black wall/clear-bottom 1536-well plates using a Multidrop Combi (ThermoFisher Scientific, Waltham, MA) dispenser. After the assay plates were incubated at a 37C and 5% CO2 for 4 hr, 23 nL of compounds dissolved in DMSO, positive controls or DMSO only was transferred to the assay plate by a Pintool station (Kalypsys, San Diego, CA), followed by addition of 1 uL of agonist (R1881) in culture medium using a Bioraptr Flying Reagent Dispenser (FRD) workstation (Beckman Coulter, Indianapolis, IN, USA). The plates were incubated at a 37C and 5% CO2 for 16 h. After 1 uL of LiveBLAzerTM B/G FRET substrate was added using a Bioraptr FRD, the plates were incubated at room temperature for 2 h and fluorescence intensity was measured by an Envision plate reader (PerkinElmer, Shelton, CT). For cell viability readout that measures cytotoxicity, 4 ul/well of CellTiter-Glo reagent was added into the assay plates using a Bioraptr FRD. After 30 min incubation at room temperature, the luminescence intensity in the plates was measured using a ViewLux (PerkinElmer) plate reader.
Potency means the concentration at half of the fitted maximal effect.

SMILES	Potency
C=CC(N)CCC(=O)O (stereo not given)	inactive
CCN(CC)CCOC[C@H]1O[C@@H](O)[C@H](OCCN(CC)CC)[C@@H](O)[C@@H]1O	inactive
CC(=O)N[C@@H](C=O)[C@H](O)[C@H](O)[C@@H](O)CO	inactive
CC[C@@H](C)[C@H](N)C(=O)O	inactive
CN(C)CCC(O)(c1ccccc1)c1ccccc1Cl (stereo not given)	inactive
C/C=C/C1=C(C(=O)O)N2C(=O)[C@@H](NC(=O)[C@H](N)c3ccc(O)cc3)[C@H]2SC1	inactive
c1ccc2c(c1)OCC(CN1CCCCC1)O2 (stereo not given)	inactive
CN=C(N)NCCC[C@H](N)C(=O)O	inactive
O=C(Cn1cnnn1)N[C@@H]1C(=O)N2C(C(=O)O)=C(CSc3nncs3)CS[C@H]12	inactive
CN(C/C=C/c1ccccc1)Cc1cccc2ccccc12	inactive
CCC1OC(=O)C[C@@H](O)[C@H](C)[C@@H](O[C@@H]2O[C@H](C)C[C@H](N(C)C)[C@H]2O)[C@@H](CC=O)C[C@@H](C)C(=O)/C=C/[C@]2(C)OC2C1C (stereo not given in full)	inactive
O=P(O)(O)C(O)(Cn1ccnc1)P(=O)(O)O	inactive
CCN1\C(=C/C=C/C=C/c2sc3ccccc3[n+]2CC)Sc2ccccc21	2.68 µM (active) and 8.49 µM (active)
CC/C=C\C/C=C\C/C=C\C/C=C\C/C=C\C/C=C\CCC(=O)O	inactive
O=C1C2CC3CC1CC(O)(C3)C2	inactive
C/C(=C\C(=O)OCCCCCCCCC(=O)O)C[C@@H]1OC[C@H](C[C@@H]2O[C@H]2[C@@H](C)[C@H](C)O)[C@@H](O)[C@H]1O	inactive
Cc1cnc(C(=O)O)c[n+]1[O-]	inactive
NCC(O)CC(=O)O (stereo not given)	inactive
CC(C)CCC[C@@H](C)[C@H]1CC[C@H]2[C@@H]3CC=C4C[C@@H](O)CC[C@]4(C)[C@H]3CC[C@]12C	inactive
CC[C@@H](C)[C@@H](N)C1=N[C@H](C(=O)N[C@@H](CC(C)C)C(=O)N[C@@H](CCC(=O)O)C(=O)N[C@@H](C(=O)N[C@@H]2CCCCNC(=O)[C@@H](CC(N)=O)NC(=O)[C@@H](CC(=O)O)NC(=O)[C@@H](Cc3cnc[nH]3)NC(=O)[C@@H](Cc3ccccc3)NC(=O)[C@@H]([C@H](C)CC)NC(=O)[C@@H](CCCN)NC2=O)[C@@H](C)CC)CS1 (X1-LE[d(aIle)][dK][dOrn][dI][dF][dH][dD][dN]; lactam 4-C)	inactive

SMILES	Potency
CSCC[C@H](NC(=O)[C@H](Cc1ccc(OS(=O)(=O)O)cc1)NC(=O)[C@@H](N)CC(=O)O)C(=O)NCC(=O)N[C@@H](Cc1c[nH]c2ccccc12)C(=O)N[C@@H](CCSC)C(=O)N[C@@H](CC(=O)O)C(=O)N[C@@H](Cc1ccccc1)C(N)=O	inactive
N=C(N)n1cccn1	inactive
CN(C)CCc1c[nH]c2ccc(Cn3cncn3)cc12	inactive
O=C(CCCCCCCCc1cccnc1)N1CCC(C=C(c2ccccc2)c2ccccc2)CC1	inactive
CC(C)[N+]1(C)[C@@H]2CC[C@H]1CC(OC(=O)C(CO)c1ccccc1)C2 (stereo not given in full)	inactive
CS(=O)(=O)c1ccc([C@@H](O)[C@@H](COC(=O)CN)NC(=O)C(Cl)Cl)cc1	inactive
C=CC1=C(C(=O)O)N2C(=O)[C@@H](NC(=O)/C(=N\O)c3csc(N)n3)[C@H]2SC1 (stereo in doubt)	inactive
c1ccc(-c2ccc(C(c3ccccc3)n3ccnc3)cc2)cc1 (stereo not given)	inactive
NC(=O)[C@H]1O[C@@H](O)[C@H](O)[C@@H](O)[C@@H]1O	inactive
NC(N)=NCc1cccc(I)c1	inactive
O=C1CC[C@@H](C(=O)N[C@H]2C[C@@H]2c2ccccc2)N1	inactive
CCCCC[C@H](O)/C=C/[C@@H]1[C@@H](C/C=C\CCCC(=O)O)[C@@H](O)C[C@H]1O	inactive
CN[C@H](CC(C)C)C(=O)N[C@H]1C(=O)N[C@@H](CC(N)=O)C(=O)N[C@H]2C(=O)N[C@H]3C(=O)N[C@H](C(=O)N[C@@H](C(=O)O)c4cc(O)cc(O)c4-c4cc3ccc4O)[C@H](O)c3ccc(c(Cl)c3)Oc3cc2cc(c3O[C@@H]2O[C@H](CO)[C@@H](O)[C@H](O)[C@H]2O[C@H]2C[C@](C)(N)C(O)[C@H](C)O2)Oc2ccc(cc2Cl)[C@H]1O (stereo not given in full)	inactive
SC1CCCCC1	inactive
CC(C)(S)C(=O)N[C@@H](CS)C(=O)O	inactive
O=S(=O)(O)CC(S)CS (stereo not given)	inactive
CC(=NCc1ccccc1)c1ccccc1O	inactive
C=C(Nc1ccc(OCC)cc1)Nc1ccc(OCC)cc1	inactive
Cc1c(O)c(=O)ccn1C	inactive
CN(Cc1ccccc1)Cc1ccccc1	inactive
